Data taken from PubChem BioAssay (NCI).
The panel holds about 83,000 compounds, 20% with a hit somewhere; the sample as a whole holds those more often.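 Compound tested at a single concentration for 48 hours in 96-well plates; a percent growth value below 10 was scored as active.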 Calls of active or inactive are those of the source.

How the values were obtained:
Assay in all cases: NCI-60 one-dose screen, 48 h (100 = growth as untreated, 0 = no growth, -100 = all killed)
Settings in all cases: 10 µM unless noted
[1] = test system: DU-145 prostate
[2] = test system: K-562 leukemia
[3] = test system: MALME-3M melanoma
[4] = test system: MDA-MB-231 breast
[5] = test system: RXF 393 renal
[6] = test system: SF-268 CNS
[7] = test system: SF-295 CNS
[8] = test system: SF-539 CNS
[9] = test system: UACC-257 melanoma
[10] = test system: M14 melanoma

Structure (SMILES): Nc1ccc(Nc2ncnc3sc4c(c23)CCN(Cc2ccccc2)C4)cc1
- growth [1]: 106% (inactive)
- growth [2]: 96.7% (inactive)
- growth [3]: 103% (inactive)
- growth [4]: 86.6% (inactive)
- growth [5]: 91.2% (inactive)
- growth [6]: 101% (inactive)
- growth [7]: 97.8% (inactive)
- growth [8]: 78.5% (inactive)
- growth [9]: 106% (inactive)
- growth [10]: 106% (inactive)

Structure (SMILES): COc1ccc2c(c1)c(-c1nnc(N)nc1-c1c[nH]c3ccc(F)cc13)cn2C
- growth [1]: 70.4% (inactive)
- growth [2]: 11.9% (inactive)
- growth [3]: 75.7% (inactive)
- growth [4]: 73.7% (inactive)
- growth [5]: 47.8% (inactive)
- growth [6]: 54.2% (inactive)
- growth [7]: 33% (inactive)
- growth [8]: 40.5% (inactive)
- growth [9]: 62.5% (inactive)
- growth [10]: 32.8% (inactive)

Structure (SMILES): Brc1cc(-c2cc(-c3ccc4c(c3)OC=CO4)[nH]n2)cs1
- growth [1]: 95.9% (inactive)
- growth [2]: 41.3% (inactive)
- growth [3]: 64% (inactive)
- growth [4]: 81.2% (inactive)
- growth [5]: 93.7% (inactive)
- growth [6]: 90.1% (inactive)
- growth [7]: 79.1% (inactive)
- growth [8]: 85.2% (inactive)
- growth [9]: 101% (inactive)
- growth [10]: 83.3% (inactive)

Structure (SMILES): O=C1Nc2cc(Cl)ccc2/C1=C\c1ccc(OCc2ccccc2)cc1
- growth [1]: 101% (inactive)
- growth [2]: 93.1% (inactive)
- growth [3]: 115% (inactive)
- growth [4]: 104% (inactive)
- growth [5]: 114% (inactive)
- growth [6]: 94.5% (inactive)
- growth [7]: 115% (inactive)
- growth [8]: 94.5% (inactive)
- growth [9]: 116% (inactive)
- growth [10]: 96.2% (inactive)

Structure (SMILES): C=C(C)[C@@H]1CC[C@]2(C(=O)O)CC[C@]3(C)[C@H](CC[C@@H]4[C@@]5(C)C/C(=C/c6ccccn6)C(=O)C(C)(C)[C@@H]5CC[C@]43C)[C@@H]12
- growth [1]: 45.5% (inactive)
- growth [2]: 29.3% (inactive)
- growth [3]: 72.5% (inactive)
- growth [4]: 61.7% (inactive)
- growth [5]: 62.1% (inactive)
- growth [6]: 51.5% (inactive)
- growth [7]: 34% (inactive)
- growth [8]: 46.8% (inactive)
- growth [9]: 46.5% (inactive)
- growth [10]: 59% (inactive)

Structure (SMILES): CCn1c2ccc(/C=N/N(C)S(=O)(=O)CCN(C)C)cc2c2cc(/C=N/N(C)S(=O)(=O)CCN(C)C)ccc21
- growth [1]: 77.3% (inactive)
- growth [2]: 8.55% (active)
- growth [3]: 62.7% (inactive)
- growth [4]: 55% (inactive)
- growth [5]: 46.9% (inactive)
- growth [6]: 76.7% (inactive)
- growth [7]: 80% (inactive)
- growth [8]: 4.32% (active)
- growth [9]: 92.8% (inactive)
- growth [10]: 66% (inactive)

Structure (SMILES): O=[N+]([O-])c1ccc(NC(=S)NNC(=S)Nc2ccc(Br)cc2)cc1
- growth [1]: 104% (inactive)
- growth [2]: 49.1% (inactive)
- growth [3]: 89.4% (inactive)
- growth [4]: 91.6% (inactive)
- growth [5]: 103% (inactive)
- growth [6]: 101% (inactive)
- growth [7]: 72.6% (inactive)
- growth [8]: 95.2% (inactive)
- growth [9]: 95.2% (inactive)
- growth [10]: 87.9% (inactive)

Structure (SMILES): COc1ccc(/C=N/NC(=O)c2c(N)nn(C)c2Nc2ccccc2)cc1
- growth [1]: 76.3% (inactive)
- growth [2]: 19.2% (inactive)
- growth [3]: 44.7% (inactive)
- growth [4]: 65.1% (inactive)
- growth [5]: 37.3% (inactive)
- growth [6]: 58.6% (inactive)
- growth [7]: 9.85% (active)
- growth [8]: 40.2% (inactive)
- growth [9]: 56.4% (inactive)
- growth [10]: 13% (inactive)

Structure (SMILES): CCCCCc1ccc(S(=O)(=O)Nc2cc(-c3csc(N)n3)ccc2OC)cc1
- growth [1]: 107% (inactive)
- growth [2]: 83.9% (inactive)
- growth [3]: 96.1% (inactive)
- growth [4]: 92% (inactive)
- growth [5]: 99.7% (inactive)
- growth [6]: 94.7% (inactive)
- growth [7]: 84.8% (inactive)
- growth [8]: 89.7% (inactive)
- growth [9]: 107% (inactive)
- growth [10]: 103% (inactive)

Structure (SMILES): Fc1ccc2nc(-c3cnn4cccnc34)sc2c1
- growth [1]: 103% (inactive)
- growth [2]: 86.2% (inactive)
- growth [3]: 108% (inactive)
- growth [4]: 84.3% (inactive)
- growth [5]: 92.9% (inactive)
- growth [6]: 82.5% (inactive)
- growth [7]: 100% (inactive)
- growth [8]: 86.7% (inactive)
- growth [9]: 100% (inactive)
- growth [10]: 101% (inactive)

Structure (SMILES): COc1ccc(/C(=N\NC(N)=S)c2ccc(Cl)cc2)cc1OC
- growth [1]: 37.5% (inactive)
- growth [2]: 19% (inactive)
- growth [3]: 30.8% (inactive)
- growth [4]: 16.8% (inactive)
- growth [5]: 25.1% (inactive)
- growth [6]: 45% (inactive)
- growth [7]: 13.4% (inactive)
- growth [8]: 14.2% (inactive)
- growth [9]: 42.9% (inactive)
- growth [10]: -4.37% (active)

Structure (SMILES): NC(=O)n1c(=O)n(-c2cccc(C(F)(F)F)c2)c(=O)c2cc(-c3ccc(F)cc3F)ccc21
- growth [1]: 23.3% (inactive)
- growth [2]: 5.61% (active)
- growth [3]: -18.8% (active)
- growth [4]: -24% (active)
- growth [5]: -2.52% (active)
- growth [6]: 16.6% (inactive)
- growth [7]: -10.1% (active)
- growth [8]: 15.5% (inactive)
- growth [9]: -13.5% (active)
- growth [10]: 11.1% (inactive)

Structure (SMILES): CCOC(=O)C1=C(C)NC(C)=C(C(=O)OC(C)C)C1c1cccc(C#N)c1 (stereo not given)
- growth [1]: 104% (inactive)
- growth [2]: 93.9% (inactive)
- growth [3]: 97.2% (inactive)
- growth [4]: 95.2% (inactive)
- growth [5]: 90.8% (inactive)
- growth [6]: 96.9% (inactive)
- growth [7]: 106% (inactive)
- growth [8]: 104% (inactive)
- growth [9]: 104% (inactive)
- growth [10]: 105% (inactive)

Structure (SMILES): CN1c2ccccc2Sc2cc(/C=N/Nc3ccnc4cc(Cl)ccc34)ccc21
- growth [1]: 103% (inactive)
- growth [2]: -7.83% (active)
- growth [3]: 94.7% (inactive)
- growth [4]: 98.5% (inactive)
- growth [5]: 82.2% (inactive)
- growth [6]: 99.4% (inactive)
- growth [7]: 98.7% (inactive)
- growth [8]: 103% (inactive)
- growth [9]: 96.3% (inactive)
- growth [10]: 92.7% (inactive)

Structure (SMILES): COC(=O)CCSC1=C(C)C(=O)c2ccccc2C1=O
- growth [1]: 111% (inactive)
- growth [2]: 38.4% (inactive)
- growth [3]: 104% (inactive)
- growth [4]: 75.6% (inactive)
- growth [5]: 87.3% (inactive)
- growth [6]: 97.4% (inactive)
- growth [7]: 102% (inactive)
- growth [8]: 78.6% (inactive)
- growth [9]: 106% (inactive)
- growth [10]: 107% (inactive)

Structure (SMILES): CC(Nc1ncnc2ccc(-c3cnc(N)nc3)cc12)c1ccccc1 (stereo not given)
- growth [1]: 25.1% (inactive)
- growth [2]: 44.5% (inactive)
- growth [3]: 28.9% (inactive)
- growth [4]: 25.4% (inactive)
- growth [5]: -2.14% (active)
- growth [6]: 40.9% (inactive)
- growth [7]: 29.6% (inactive)
- growth [8]: 23.4% (inactive)
- growth [9]: 77.2% (inactive)
- growth [10]: 48.3% (inactive)

Structure (SMILES): NS(=O)(=O)c1ccc(Nc2nc(N/N=C/C=C/c3ccccc3)nc(Nc3ccccc3)n2)cc1
- growth [1]: 42.5% (inactive)
- growth [2]: 27.1% (inactive)
- growth [3]: 50.7% (inactive)
- growth [4]: 47.9% (inactive)
- growth [5]: -8.45% (active)
- growth [6]: 46% (inactive)
- growth [7]: 44.5% (inactive)
- growth [8]: 39.4% (inactive)
- growth [9]: 79.2% (inactive)
- growth [10]: 40.3% (inactive)

Structure (SMILES): COc1cc(C(=O)c2cc(C(C)=O)c3cccc(C)n23)cc(OC)c1OC
- growth [1]: 68.3% (inactive)
- growth [2]: 15.6% (inactive)
- growth [3]: 46.2% (inactive)
- growth [4]: 37.4% (inactive)
- growth [5]: 46.6% (inactive)
- growth [6]: 54% (inactive)
- growth [7]: 17.9% (inactive)
- growth [8]: 46.8% (inactive)
- growth [9]: 56% (inactive)
- growth [10]: 5.73% (active)

Structure (SMILES): Cc1ccc(-c2cc3nc(C(Cl)Cl)nc(-c4ccc(S(=O)(=O)N(C)C)cc4)n3n2)cc1
- growth [1]: 85.3% (inactive)
- growth [2]: 41% (inactive)
- growth [3]: 100% (inactive)
- growth [4]: 95.1% (inactive)
- growth [5]: 90.1% (inactive)
- growth [6]: 98.7% (inactive)
- growth [7]: 86.2% (inactive)
- growth [8]: 80.3% (inactive)
- growth [9]: 100% (inactive)
- growth [10]: 93.1% (inactive)

Structure (SMILES): COC(=O)c1cccc(NC2=C(Cl)C(=O)c3nc(C)ccc3C2=O)c1
- growth [1]: 105% (inactive)
- growth [2]: 6.34% (active)
- growth [3]: 87.5% (inactive)
- growth [4]: 62.6% (inactive)
- growth [5]: 59.7% (inactive)
- growth [6]: 99.5% (inactive)
- growth [7]: 107% (inactive)
- growth [8]: 111% (inactive)
- growth [9]: 62% (inactive)
- growth [10]: 98.3% (inactive)

Structure (SMILES): O=C(Nc1cccc(Cl)c1)Nc1nc2cc([N+](=O)[O-])ccc2o1
- growth [1]: 52.7% (inactive)
- growth [2]: 37.8% (inactive)
- growth [3]: 29.7% (inactive)
- growth [4]: 61.4% (inactive)
- growth [5]: 67.4% (inactive)
- growth [6]: 37.3% (inactive)
- growth [7]: 51% (inactive)
- growth [8]: 59.4% (inactive)
- growth [9]: 54.6% (inactive)
- growth [10]: 39.5% (inactive)

Structure (SMILES): COc1cc(-c2nc(-c3ccccc3)[nH]c2-c2ccnc(NCCCNS(=O)(=O)c3cccc(F)c3)n2)ccc1F
- growth [1]: 87.1% (inactive)
- growth [2]: 63.6% (inactive)
- growth [3]: 95.6% (inactive)
- growth [4]: 94.3% (inactive)
- growth [5]: 92.2% (inactive)
- growth [6]: 89.1% (inactive)
- growth [7]: 102% (inactive)
- growth [8]: 98.6% (inactive)
- growth [9]: 115% (inactive)
- growth [10]: 93.3% (inactive)

Structure (SMILES): C#C[C@]1(O)CC[C@H]2[C@@H]3CC=C4c5sc(Nc6cc(Cl)ccc6OC)nc5CC[C@]4(C)[C@H]3CC[C@@]21C
- growth [1]: 19.1% (inactive)
- growth [2]: 4.32% (active)
- growth [3]: 12.1% (inactive)
- growth [4]: 43.6% (inactive)
- growth [5]: -74.9% (active)
- growth [6]: 24.6% (inactive)
- growth [7]: -62.4% (active)
- growth [8]: -22.1% (active)
- growth [9]: -16.3% (active)
- growth [10]: -51.7% (active)

Structure (SMILES): COc1ccc(NC2=C(Br)C(=O)C(C)=C(C)C2=O)cc1OC
- growth [1]: 109% (inactive)
- growth [2]: -7.89% (active)
- growth [3]: 117% (inactive)
- growth [4]: 33.3% (inactive)
- growth [5]: 104% (inactive)
- growth [6]: 95.3% (inactive)
- growth [7]: 94.4% (inactive)
- growth [8]: 101% (inactive)
- growth [9]: 96% (inactive)
- growth [10]: 104% (inactive)

Structure (SMILES): O=C1[C@@H]2Cc3c([nH]c4ccccc34)[C@H](c3ccc(Cl)cc3)N2C(=O)CN1C1CCN(Cc2ccccc2)CC1
- growth [1]: 56.1% (inactive)
- growth [2]: 9.57% (active)
- growth [3]: 74.5% (inactive)
- growth [4]: 68.6% (inactive)
- growth [5]: 57.6% (inactive)
- growth [6]: 50.5% (inactive)
- growth [7]: 70.6% (inactive)
- growth [8]: 77.6% (inactive)
- growth [9]: 61.4% (inactive)
- growth [10]: 27.9% (inactive)

Structure (SMILES): COc1ccc(-c2cc(-c3ccc(N4CCOCC4)cc3)n3c(n2)nc2ccccc23)cc1OC
- growth [1]: 91.2% (inactive)
- growth [2]: 68.9% (inactive)
- growth [3]: 93.3% (inactive)
- growth [4]: 70.9% (inactive)
- growth [5]: 72.8% (inactive)
- growth [6]: 90.7% (inactive)
- growth [7]: 100% (inactive)
- growth [8]: 76.7% (inactive)
- growth [9]: 97.7% (inactive)
- growth [10]: 93.1% (inactive)
